# A number with no mark means an inactive call. Rule as the data show it: active = IC50 below about 40 µM; inactive = the rest.
# Assay: HTRF spectral interference by compounds, SAR follow-up, artefact control, biochemical, fluorescence ratio (AID 2496)
# Conditions: HTRF spectral interference counter-screen
structure (smiles),measurement,value
O=C(c1ccc2nc(-c3ccco3)c(-c3ccco3)nc2c1)N1CCC2(CC1)OCCO2,IC50,> 50 µM
